{"source": "paper PMC6212790", "about": "“How bacterial xenogeneic silencer rok distinguishes foreign from self DNA in its resident genome”", "note": "Over roughly 33,000 sequences, “e-score” has its median near -0.037; the highest 2% begin near 0.34. The full list was thinned out, with the highest values kept by preference."}
{"molecular_target": "T1, GST-Rok (full length) (Bacillus subtilis subsp. subtilis str. …, UniProt O34857 1-191)", "T1 sequence": "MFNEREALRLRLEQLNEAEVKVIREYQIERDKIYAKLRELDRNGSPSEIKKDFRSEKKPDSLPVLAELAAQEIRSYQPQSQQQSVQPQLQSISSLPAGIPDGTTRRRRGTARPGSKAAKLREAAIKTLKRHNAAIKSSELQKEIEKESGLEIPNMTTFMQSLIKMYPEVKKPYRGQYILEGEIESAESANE", "experiment": "protein binding microarray; Rok is a gene silencer of Bacillus subtilis; high values mean tight binding", "conditions": "protein: recombinant; tags: GST (pTH5325, pDEST15-Magic modified); dsDNA, one strand shown", "in_short": "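Each has a 25-mer constant primer and a 35-mer variable part from a de Bruijn sequence of order 10, covering every non-palindromic 8-mer at least 32 times (palindromic 16). Preference for each 8-mer is given as a rank-based, unitless enrichment score (E-score). Its range runs from 0.5 (most favored) to −0.5 (most disfavored).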", "units": {"binding signal": "E-score"}}
{"sequence": "CTAGGTCA", "binding signal": -0.0595}
{"sequence": "CTTATGAC", "binding signal": 0.247}
{"sequence": "GTACTACA", "binding signal": 0.314}
{"sequence": "AGTGATAC", "binding signal": 0.231}
{"sequence": "ACTACTCG", "binding signal": 0.187}
{"sequence": "TAGTACGA", "binding signal": 0.359}
{"sequence": "ATGCATGG", "binding signal": 0.0449}
{"sequence": "GGGATTGA", "binding signal": -0.112}
{"sequence": "AGGTCCAG", "binding signal": -0.187}
{"sequence": "CCTCTCTA", "binding signal": -0.198}
{"sequence": "TAAATTCA", "binding signal": 0.217}
{"sequence": "ATCTTTAA", "binding signal": 0.0286}
{"sequence": "ATTGTACA", "binding signal": 0.369}
{"sequence": "ACCTTGGA", "binding signal": -0.145}
{"sequence": "ACGACATG", "binding signal": 0.136}
{"sequence": "ATAAATAG", "binding signal": 0.322}
{"sequence": "ATATACCC", "binding signal": 0.188}
{"sequence": "CATCGACA", "binding signal": 0.0503}
{"sequence": "AACTAGGT", "binding signal": 0.361}
{"sequence": "GCGCATAC", "binding signal": 0.0802}
{"sequence": "CCTATATC", "binding signal": 0.00873}
{"sequence": "CCCAGGCA", "binding signal": -0.18}
{"sequence": "AATTGGTA", "binding signal": 0.339}
{"sequence": "TAGTACCA", "binding signal": 0.166}
{"sequence": "AGTATATG", "binding signal": 0.264}
{"sequence": "ACAGCGAT", "binding signal": -0.0187}
{"sequence": "AAAGCATT", "binding signal": -0.0355}
{"sequence": "CTGTATAC", "binding signal": 0.216}
{"sequence": "CATATGCA", "binding signal": 0.117}
{"sequence": "CAAGTCAA", "binding signal": 0.171}
{"sequence": "GTGGCAAC", "binding signal": -0.17}
{"sequence": "AGTTACTC", "binding signal": 0.188}
{"sequence": "CACTGACA", "binding signal": -0.161}
{"sequence": "ATACATAA", "binding signal": 0.316}
{"sequence": "AGGCTTAA", "binding signal": -0.159}
{"sequence": "CCCGTTCA", "binding signal": -0.154}
{"sequence": "CAATAATG", "binding signal": 0.0655}
{"sequence": "GCTGTAGA", "binding signal": 0.0153}
{"sequence": "CATTGTTC", "binding signal": 0.00988}
{"sequence": "CGAACTAG", "binding signal": 0.319}
{"sequence": "AGTAGCGA", "binding signal": 0.181}
{"sequence": "AGAATCCT", "binding signal": 0.0705}
{"sequence": "TCACTACA", "binding signal": 0.0227}
{"sequence": "ATTTACAA", "binding signal": 0.368}
{"sequence": "AGGAAGTG", "binding signal": -0.139}
{"sequence": "AACTAATT", "binding signal": 0.32}
{"sequence": "ATTCGAAG", "binding signal": 0.09}
{"sequence": "CCGGCAGC", "binding signal": -0.14}
{"sequence": "ATATACAG", "binding signal": 0.282}
{"sequence": "GGGTAGAC", "binding signal": -0.127}
{"sequence": "AAAGTCGC", "binding signal": 0.0343}
{"sequence": "AGCCCTTA", "binding signal": -0.135}
{"sequence": "ATATGTTC", "binding signal": 0.184}
{"sequence": "GGAATTAA", "binding signal": 0.111}
{"sequence": "ATCTACTA", "binding signal": 0.446}
{"sequence": "TACTATCA", "binding signal": 0.35}
{"sequence": "ATCTATCA", "binding signal": 0.409}
{"sequence": "ATATTCTC", "binding signal": 0.277}
{"sequence": "ATAATCTC", "binding signal": 0.161}
{"sequence": "AAACATCT", "binding signal": 0.0882}
{"sequence": "CAATCTAA", "binding signal": 0.172}
{"sequence": "AATTAGTA", "binding signal": 0.416}
{"sequence": "AGAACTAC", "binding signal": 0.327}
{"sequence": "AGTAAGGA", "binding signal": -0.0123}
{"sequence": "CGATAGTC", "binding signal": -0.0533}
{"sequence": "AATGACCG", "binding signal": -0.0639}
{"sequence": "CAAATCTG", "binding signal": -0.00951}
{"sequence": "ATTCACGA", "binding signal": -0.0154}
{"sequence": "ACCTAATA", "binding signal": 0.176}
{"sequence": "ATATATTC", "binding signal": 0.34}
{"sequence": "ACTATACT", "binding signal": 0.26}
{"sequence": "ACCGCCAC", "binding signal": -0.135}
{"sequence": "ATCTACAG", "binding signal": 0.26}
{"sequence": "AAAAATAT", "binding signal": 0.319}
{"sequence": "AGGTGAGC", "binding signal": -0.0616}
{"sequence": "CTAGGAAC", "binding signal": -0.0546}
{"sequence": "CCTTCACA", "binding signal": 0.0629}
{"sequence": "AATTATCG", "binding signal": 0.217}
{"sequence": "CAATAATA", "binding signal": 0.352}
{"sequence": "CCCGGCCG", "binding signal": -0.162}
{"sequence": "TACTATGA", "binding signal": 0.228}
{"sequence": "AGCTTACG", "binding signal": -0.0197}
{"sequence": "TCTACTAA", "binding signal": 0.353}
{"sequence": "ATTGAAGA", "binding signal": 0.204}
{"sequence": "GCAGTCTA", "binding signal": 0.0175}
{"sequence": "ATTGTACC", "binding signal": 0.239}
{"sequence": "AACTAAAT", "binding signal": 0.362}
{"sequence": "CAGTGTAA", "binding signal": 0.192}
{"sequence": "AAACGTCT", "binding signal": -0.171}
{"sequence": "ATACAATC", "binding signal": 0.192}
{"sequence": "CATACTAG", "binding signal": 0.312}
{"sequence": "ACTAGTTA", "binding signal": 0.44}
{"sequence": "CTATACAC", "binding signal": 0.216}
{"sequence": "CAAAAAGA", "binding signal": -0.0731}
{"sequence": "GCAAATCA", "binding signal": 0.0652}
{"sequence": "AAGATGGT", "binding signal": 0.0131}
{"sequence": "AGTACTCA", "binding signal": 0.0122}
{"sequence": "CTGGAAAG", "binding signal": -0.166}
{"sequence": "AGAGTCGA", "binding signal": -0.0761}
{"sequence": "ACGGTAGC", "binding signal": 0.139}
{"sequence": "CGCCCAAC", "binding signal": -0.14}
{"sequence": "AGGCAAGC", "binding signal": -0.186}
{"sequence": "ATCGTTTG", "binding signal": -0.0128}
{"sequence": "AGCTAGAA", "binding signal": 0.329}
{"sequence": "TATATCGA", "binding signal": 0.304}
{"sequence": "AATGTAGA", "binding signal": 0.389}
{"sequence": "AATGTAGC", "binding signal": 0.221}
{"sequence": "AAGTAACA", "binding signal": 0.207}
{"sequence": "ACATCTCG", "binding signal": -0.0379}
{"sequence": "GTTAACTA", "binding signal": 0.359}
{"sequence": "CTAATGAA", "binding signal": 0.0765}
{"sequence": "ACTTGTAT", "binding signal": 0.236}
{"sequence": "AAAGCCTG", "binding signal": -0.18}
{"sequence": "ACTATAAA", "binding signal": 0.341}
{"sequence": "CGGCAACA", "binding signal": -0.0449}
{"sequence": "AGAAGATG", "binding signal": 0.193}
{"sequence": "AAAATACC", "binding signal": 0.373}
{"sequence": "AACTAAAA", "binding signal": 0.345}
{"sequence": "ACTAATCA", "binding signal": 0.154}
{"sequence": "CGGTAGTC", "binding signal": 0.173}
{"sequence": "CTATACCA", "binding signal": 0.258}
{"sequence": "ATGAATCC", "binding signal": 0.0418}
{"sequence": "TATATGGA", "binding signal": 0.343}
{"sequence": "CGTAAAAA", "binding signal": 0.0957}
{"sequence": "CCAAAAAG", "binding signal": -0.177}
{"sequence": "ACGCTTGC", "binding signal": -0.1}
{"sequence": "TGATAAAA", "binding signal": 0.27}
{"sequence": "CTTTCTAC", "binding signal": 0.444}
{"sequence": "CATAATAG", "binding signal": 0.243}
{"sequence": "AAATTATA", "binding signal": 0.413}
{"sequence": "CAATTTAC", "binding signal": 0.288}
{"sequence": "ATACTACG", "binding signal": 0.339}
{"sequence": "TATGTAGA", "binding signal": 0.292}
{"sequence": "AAAACTAG", "binding signal": 0.334}
{"sequence": "ATGTTGGC", "binding signal": 0.0169}
{"sequence": "AATAAGGC", "binding signal": -0.0153}
{"sequence": "CGCAACTC", "binding signal": -0.103}
{"sequence": "CTCTAGTA", "binding signal": 0.119}
{"sequence": "TAGCTAAA", "binding signal": 0.214}
{"sequence": "GGGTAATA", "binding signal": 0.234}
{"sequence": "AAAATACG", "binding signal": 0.303}
{"sequence": "AAACTACC", "binding signal": 0.475}
{"sequence": "AAGTACTG", "binding signal": 0.114}
{"sequence": "TAGGTTCA", "binding signal": 0.128}
{"sequence": "GTAGAGAA", "binding signal": 0.189}
{"sequence": "AAGGCGGT", "binding signal": -0.0994}
{"sequence": "ACTATATA", "binding signal": 0.453}
{"sequence": "ATACTAAT", "binding signal": 0.378}
{"sequence": "CCTATCTA", "binding signal": 0.34}
{"sequence": "GGTAACTA", "binding signal": 0.305}
{"sequence": "GCGGATCA", "binding signal": -0.193}
{"sequence": "ATAATATC", "binding signal": 0.274}
{"sequence": "TCCACAAA", "binding signal": 0.0863}
{"sequence": "ATATTAAT", "binding signal": 0.345}
{"sequence": "CTGAATTA", "binding signal": 0.134}
{"sequence": "GAACCCAA", "binding signal": -0.176}
{"sequence": "AATTACCG", "binding signal": 0.32}
{"sequence": "CGAAACTA", "binding signal": 0.446}
{"sequence": "GCATGTCA", "binding signal": -0.0408}
{"sequence": "AAACTAGA", "binding signal": 0.355}
{"sequence": "ACCATCTC", "binding signal": -0.0707}
{"sequence": "AATAGATA", "binding signal": 0.262}
{"sequence": "TAACTAGA", "binding signal": 0.224}
{"sequence": "TAGTAGAA", "binding signal": 0.439}
{"sequence": "CATTCTTC", "binding signal": 0.0507}
{"sequence": "GAGATATA", "binding signal": 0.157}
{"sequence": "ACATTCTC", "binding signal": 0.0677}
{"sequence": "CCTGAGCA", "binding signal": -0.194}
{"sequence": "AGTATATC", "binding signal": 0.221}
{"sequence": "TCGAATCA", "binding signal": -0.0502}
{"sequence": "CATTCTAC", "binding signal": 0.407}
{"sequence": "CGGGCAGC", "binding signal": -0.142}
{"sequence": "AATATAGG", "binding signal": 0.23}
{"sequence": "ATGAATTA", "binding signal": 0.353}
